This is part of a sample that, as a whole, favours compounds with a hit. Of some 83,000 tested, about 20% had one in any assay.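 Cells were grown in 96-well plates and exposed to the test compound at a single concentration for 48 hours; results are reported as percent growth, with values below 10 considered active.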 Calls of active or inactive are those of the source.
tested on: M14 melanoma; assay: NCI-60 one-dose screen, 48 h (100 = growth as untreated, 0 = no growth, -100 = all killed); settings: 10 µM unless noted

Row | SMILES | growth
1 | COc1cc(C=O)ccc1OC1OC(COC(C)=O)C(OC(C)=O)C(OC(C)=O)C1OC(C)=O (stereo not given) | 96.6% (inactive)
2 | CC1=CCC(OC(=O)C(C)(O)CCC(O)(C(=O)OC2(C)C=CC(O)(C(C)C)CC2)C(C)C)(C(C)C)CC1 (stereo not given) | 102% (inactive)
3 | CC(=O)Nc1cccc(-c2ccc3c(c2)NC(=O)/C3=C\c2ccc[nH]2)c1 | 39.1% (inactive)
4 | CC(C)(C)c1ccc(NS(=O)(=O)c2ccc3nc(NC(=O)c4cnccn4)[nH]c3c2)cc1 | 35.1% (inactive)
5 | CC(C)(C)c1cc(/C=N/NC(=O)c2ccccc2NC(=O)c2cccs2)c(O)c(C(C)(C)C)c1 | 27.6% (inactive)
6 | C#CCNC(=O)[C@H](Cc1ccccc1)NC(=O)[C@]12CC[C@@H](C(=C)C)[C@@H]1[C@H]1CC[C@@H]3[C@@]4(C)CCC(=O)C(C)(C)[C@@H]4CC[C@@]3(C)[C@]1(C)CC2 | 81.7% (inactive)
7 | CCCCCCNC(=O)Oc1ccc(/C(=C(\C)c2ccccc2)c2ccc(OCCCN(C)C)cc2)cc1 | 40.1% (inactive)
8 | CC(=O)Nc1ccc(-c2ccc3c(c2)NC(=O)/C3=C\c2ccc[nH]2)cc1 | 105% (inactive)
9 | CCCCOc1ccc(/C=N/Nc2cc(C)nc3ccc(Br)cc23)cc1 | 4.9% (active)
10 | COc1cc(/C(C)=C(\c2ccc(Cl)cc2)c2ccc(OCCN(C)C)cc2)ccc1F | 31.5% (inactive)
11 | O=C(/C=C/c1ccc(Cl)cc1)c1ccc(NC(=O)N2CCN(c3cc4c(cc3F)c(=O)c(C(=O)O)cn4C3CC3)CC2)cc1 | 104% (inactive)
12 | O=C(c1nc2ccccc2[nH]1)C1C(c2ccc(Cl)cc2)C2CC3CCCC[C@H]3N2[C@@]12C(=O)Nc1cc(Cl)ccc12 (stereo not given in full) | 34.2% (inactive)
13 | O=C(NCCNc1nccc(-c2c(-c3cccc(F)c3)nc3sccn23)n1)c1ccc(Cl)cc1 | 38.8% (inactive)
14 | O=C(CCN1CCCC1)Nc1ccc2c(NCCCc3ccccc3)c3ccccc3nc2c1 | -61.5% (active)
15 | N#CC1=C(/N=C/c2ccccc2)Oc2c(ccc3ccccc23)C1c1ccc([N+](=O)[O-])cc1 (stereo not given) | 102% (inactive)
16 | Brc1ccc(Nc2csc(-c3ccccn3)n2)cc1 | 93.3% (inactive)
17 | COc1cc(/C(C)=C(\c2ccc(Cl)cc2)c2ccc(OCCN3CCCC3)cc2)ccc1F | 18.2% (inactive)
18 | CC(=O)N1c2ccccc2NC2=C(C(=O)NC2(C)C)C1c1ccco1 (stereo not given) | 68.6% (inactive)

Row | SMILES | growth
19 | CCOC(=O)CSc1nc2ccccc2c(=O)n1Cc1ccc(S(N)(=O)=O)cc1 | 97% (inactive)
20 | CCCCOc1ccc(/C(C)=N/Nc2cc(C)nc3ccc(Br)cc23)cc1 | 104% (inactive)
21 | COc1cc2c(c(O)c1Cl)C(=O)c1c(O)cc(C[C@H](C)O)cc1[C@H]2[C@H]1c2cc(C[C@H](C)O)cc(O)c2C(=O)c2c1cc(OC)c(Cl)c2O | 19% (inactive)
22 | O=C(c1ccccc1)N1N=C(c2ccc(-n3ccc(C(F)(F)F)n3)c(F)c2)CC1c1ccc[nH]1 (stereo not given) | 107% (inactive)
23 | O=C(Nc1ccc(-c2ccc3c(c2)NC(=O)/C3=C\c2ccc[nH]2)cc1)NC1CC1 | 94% (inactive)
24 | O=c1ccc(-c2nc(N3CCOCC3)c3ccccc3n2)c[nH]1 | 93.3% (inactive)
25 | COc1cc(/C=C\C(=O)O)ccc1OCc1ccccc1 | 109% (inactive)
26 | COc1ccc(C(C)=O)c(OC)c1 | 108% (inactive)
27 | NC1=NN=C(N)C1=Cc1cc2ccccc2n2nnnc12 | 111% (inactive)
28 | C=C1C(=O)O[C@H]2[C@H]1CC/C(CNC(=O)/C=C/c1cccc(OC)c1)=C\CC[C@@]1(C)O[C@@H]21 | -36.8% (active)
29 | CNC(=O)c1cc(Cn2nc(C)c(NC(=O)Nc3ccc(Cl)c(C(F)(F)F)c3)c2C)ccn1 | 97.5% (inactive)
30 | Cc1ccc(/C=N/NC(=O)CSc2nc3ccccc3c(=O)n2Cc2ccc(S(N)(=O)=O)cc2)cc1 | 98.1% (inactive)
31 | O=C(Cc1ccc(/C=C/C(=O)c2ncc[nH]2)cc1)Nc1ccc(Cl)cc1 | 63.6% (inactive)
32 | CCCOC(=O)N[C@H]1CCc2c(Cl)c(OC)c(OC)c(OC)c2-c2ccc(SC)c(=O)cc21 | -13.6% (active)
33 | O=S(=O)(NCCCNc1nccc(-c2c(-c3cccc(O)c3)nc3occn23)n1)c1ccc(Cl)cc1 | 24.3% (inactive)
34 | COc1cc2c(=O)n(CCN(C)C)c3c4cc5c(cc4ccc3c2cc1OC)OCO5 | -56.7% (active)
35 | C=CC(=O)N[C@@H](/C=C/C(=O)OCC)Cc1ccc(-c2cc(Cl)cc(Cl)c2)cc1 | 24.7% (inactive)

Reference: PubChem BioAssay (NCI)
